Experimental data reported in the supplement of paper PMC10646978.
± gives the standard deviation.

What follows are compounds tested on RAW-Dual (murine macrophage reporter line) (assay: IRF reporter (Lucia luciferase) activity fold change vs agonist alone; higher = enhanced IRF activity). Conditions: modulator concentration 10 µM; agonist: LPS 0.1 ug/mL.
In short: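 Overnight stimulation with a PRR agonist followed pre-incubation for 1 hour at 37 °C with compound at 10 μM final. This was done in RAW-Dual murine macrophage reporter cells seeded at 50 000 per well in 384-well plates. NF-κB (SEAP, QUANTI-Blue absorbance at 620 nm) and IRF (Lucia luciferase, QUANTI-Luc luminescence) were read from the supernatant. Each reporter's fold change relative to the mean agonist-only control on the same plate was averaged over replicate plates.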
`Fc1ccccc1C=NNc1nc(-c2ccccc2)cc(-c2ccccc2)n1` showed an IRF reporter of 1.14 ± 0.15. For `Cc1cnc2c(c1NCCCO)c(=O)n(C)c(=O)n2C`, the IRF reporter was 0.947 ± 0.11. `COc1ccc2sc(C)[n+](CCCS(=O)(=O)[O-])c2c1` gave an IRF reporter of 1.05 ± 0.12. Compound `Cc1cc(C(=O)Nc2ccccc2S(C)(=O)=O)no1` has an IRF reporter of 1.04 ± 0.05. For `CCC(=O)Nc1ccc(S(=O)(=O)N2CCSC(c3ccccc3C)CC2)c(C)c1` (stereo not given), the IRF reporter was 0.996 ± 0.085. In the case of `CCCCCN(CCCCC)C(=O)C(CCC(=O)[O-])NC(=O)c1ccc(Cl)c(Cl)c1` (stereo not given) [Prestw-915], the IRF reporter is reported as 1.55 ± 0.17. With `Cc1cccc(C)c1OCC(C)N.Cl` (stereo not given) the IRF reporter was 1.33 ± 0.29. `CC(=O)Nc1nnc(S(N)(=O)=O)s1` gave an IRF reporter of 1.28 ± 0.32. With `CN(C(=NS(=O)(=O)c1ccccc1)c1ccccc1)c1ccc(O)cc1` the IRF reporter was 1.2 ± 0.26. Compound `Cl.Cl.Cn1cc(CNCC2CCN(c3ncc(C(=O)NO)cn3)CC2)c2ccccc21` has an IRF reporter of 0.396 ± 0.025. With `COc1cc2c(cc1Cc1cccc(Cl)c1F)c(=O)c(C(=O)O)cn2[C@H](CO)C(C)C` the IRF reporter was 1.13 ± 0.12. Work on `O=C1CNC(=O)N1CC(O)Cn1c2ccc(Br)cc2c2cc(Br)ccc21` (stereo not given) yielded an IRF reporter of 0.928 ± 0.044. Compound `Cc1ccc(CNC(=O)CN(c2cccc3ccccc23)S(C)(=O)=O)cc1` has an IRF reporter of 1.47 ± 0.28. For `CN1CCC(COc2cnc(-c3cccc(Cn4nc(-c5cccc(C#N)c5)ccc4=O)c3)nc2)CC1`, the IRF reporter was 1.11 ± 0.14. Work on `Cc1cc(-n2cc(C(=O)N3CCOCC3)nn2)ccc1F` yielded an IRF reporter of 1.01 ± 0.17. With `COc1ccc(-c2oc(N=Cc3ccccc3O)c(C#N)c2-c2ccc(OC)cc2)cc1` the IRF reporter was 1.05 ± 0.089. With `O=C(Oc1ccc(C=Nc2ccc([N+](=O)[O-])cc2)cc1)c1ccccc1` the IRF reporter was 0.985 ± 0.12. For `COc1ccc(Br)cc1C(=O)Nc1cc(C(F)(F)F)cc(C(F)(F)F)c1`, the IRF reporter was 0.991 ± 0.07. `Cc1ccc(-n2c(C)cc(C=NNC(=O)CN3CCOCC3)c2C)c(C)c1` was tested, and the IRF reporter was 1.09 ± 0.19. `CC1=C(C(=O)Nc2cccc(C)n2)C(c2ccsc2)C2=C(CC(C)(C)CC2=O)N1` (stereo not given) was tested, and the IRF reporter was 1.2 ± 0.086. `Cc1oncc1CNC(=O)c1ccc(C(C)(C)C)cc1` gave an IRF reporter of 1.01 ± 0.05. Compound `O=C(NN=Cc1c(O)ccc2ccccc12)c1ccccc1Br` has an IRF reporter of 1.05 ± 0.074. `Cc1cc(C)nc(Nc2ncc(O)n2-c2ccc(F)cc2)n1` gave an IRF reporter of 1.04 ± 0.14. `CNCCC[C@]12CC[C@H](c3ccccc31)c1ccccc12` [Prestw-346] was tested, and the IRF reporter was 1.41 ± 0.14. With `CCOC(=O)N1CCN(C(=O)C2CCN(Cc3ccc(C)o3)CC2)CC1` the IRF reporter was 1.26 ± 0.3. For `CCNC(=O)CCC/C=C\C[C@@H]1[C@@H](/C=C/C(O)CCc2ccccc2)[C@@H](O)C[C@@H]1O` (stereo not given in full), the IRF reporter was 0.961 ± 0.061. Compound `CC(=O)Oc1ccc2c(C)c(Cl)c(=O)oc2c1C` has an IRF reporter of 1.25 ± 0.19. In the case of `CC(=O)Nc1ccc(C(=O)CSc2nnc[nH]2)cc1`, the IRF reporter is reported as 1.33 ± 0.086. `CCN(CC)c1ccc(-c2noc(CN3CCSCC3)n2)cn1` gave an IRF reporter of 1.15 ± 0.14. `Cc1cc(OC2CCN(S(=O)(=O)CCc3ccccc3)C2)cc(=O)n1C` (stereo not given) was tested, and the IRF reporter was 0.785 ± 0.19. `CCOC(=O)C1CCN(C(=O)c2ccc(C#CC(C)(C)O)cc2)CC1` was tested, and the IRF reporter was 1.34 ± 0.077. In the case of `COC(=O)[C@H](c1ccccc1Cl)N1CCc2sccc2C1.O=S(=O)(O)O`, the IRF reporter is reported as 1.02 ± 0.29. `CN1CCC(OC(c2ccccc2)c2ccccc2)CC1.Cl` gave an IRF reporter of 0.967 ± 0.19. For `CNCCCN1c2ccccc2CCc2ccccc21.Cl`, the IRF reporter was 1.46 ± 0.2. `Cc1cccc2sc(OC3CN(C(=O)Nc4ccccc4C(F)(F)F)C3)nc12` showed an IRF reporter of 1.19 ± 0.19. For `NC(=O)c1ccccc1O`, the IRF reporter was 1.23 ± 0.14. Compound `CSCCC(NC(C)=O)C(=O)NC1CCN(c2nc(C)nc3c2CCCC3)CC1` (stereo not given) has an IRF reporter of 1.29 ± 0.18. In the case of `CCOC(=O)C1=C(C)N(CC(C)C)C(=O)C1=Cc1cccc(Br)c1`, the IRF reporter is reported as 0.963 ± 0.082. Compound `Cc1cccc(C(=O)NC2CCC(F)(F)CC2)c1` has an IRF reporter of 1.1 ± 0.058. In the case of `CCOC(C#CCN(CC)CC)(c1ccccc1)c1ccccc1.Cl`, the IRF reporter is reported as 0.813 ± 0.054.

Same assay, conditions: modulator concentration 10 µM; agonist: MPLA […]
Compound `Fc1ccccc1C=NNc1nc(-c2ccccc2)cc(-c2ccccc2)n1` has an IRF reporter of 1.51 ± 0.37. With `Cc1cnc2c(c1NCCCO)c(=O)n(C)c(=O)n2C` the IRF reporter was 0.887 ± 0.21. `COc1ccc2sc(C)[n+](CCCS(=O)(=O)[O-])c2c1` showed an IRF reporter of 1.1 ± 0.3. For `Cc1cc(C(=O)Nc2ccccc2S(C)(=O)=O)no1`, the IRF reporter was 1.06 ± 0.15. With `CCC(=O)Nc1ccc(S(=O)(=O)N2CCSC(c3ccccc3C)CC2)c(C)c1` (stereo not given) the IRF reporter was 0.988 ± 0.17. With `CCCCCN(CCCCC)C(=O)C(CCC(=O)[O-])NC(=O)c1ccc(Cl)c(Cl)c1` (stereo not given) [Prestw-915] the IRF reporter was 1.29 ± 0.14. For `Cc1cccc(C)c1OCC(C)N.Cl` (stereo not given), the IRF reporter was 1.04 ± 0.13. Work on `CC(=O)Nc1nnc(S(N)(=O)=O)s1` yielded an IRF reporter of 0.921 ± 0.095. Work on `CN(C(=NS(=O)(=O)c1ccccc1)c1ccccc1)c1ccc(O)cc1` yielded an IRF reporter of 1.24 ± 0.2. `Cl.Cl.Cn1cc(CNCC2CCN(c3ncc(C(=O)NO)cn3)CC2)c2ccccc21` showed an IRF reporter of 0.692 ± 0.054. `COc1cc2c(cc1Cc1cccc(Cl)c1F)c(=O)c(C(=O)O)cn2[C@H](CO)C(C)C` was tested, and the IRF reporter was 0.848 ± 0.079. `O=C1CNC(=O)N1CC(O)Cn1c2ccc(Br)cc2c2cc(Br)ccc21` (stereo not given) was tested, and the IRF reporter was 0.698 ± 0.079. In the case of `Cc1ccc(CNC(=O)CN(c2cccc3ccccc23)S(C)(=O)=O)cc1`, the IRF reporter is reported as 1.07 ± 0.096. `CN1CCC(COc2cnc(-c3cccc(Cn4nc(-c5cccc(C#N)c5)ccc4=O)c3)nc2)CC1` showed an IRF reporter of 1.37 ± 0.36. `Cc1cc(-n2cc(C(=O)N3CCOCC3)nn2)ccc1F` gave an IRF reporter of 1.14 ± 0.17. For `COc1ccc(-c2oc(N=Cc3ccccc3O)c(C#N)c2-c2ccc(OC)cc2)cc1`, the IRF reporter was 1.12 ± 0.18. In the case of `O=C(Oc1ccc(C=Nc2ccc([N+](=O)[O-])cc2)cc1)c1ccccc1`, the IRF reporter is reported as 1.12 ± 0.29. `COc1ccc(Br)cc1C(=O)Nc1cc(C(F)(F)F)cc(C(F)(F)F)c1` gave an IRF reporter of 1.05 ± 0.14. For `Cc1ccc(-n2c(C)cc(C=NNC(=O)CN3CCOCC3)c2C)c(C)c1`, the IRF reporter was 1.07 ± 0.082. `CC1=C(C(=O)Nc2cccc(C)n2)C(c2ccsc2)C2=C(CC(C)(C)CC2=O)N1` (stereo not given) gave an IRF reporter of 0.979 ± 0.12. `Cc1oncc1CNC(=O)c1ccc(C(C)(C)C)cc1` was tested, and the IRF reporter was 1.02 ± 0.099. `O=C(NN=Cc1c(O)ccc2ccccc12)c1ccccc1Br` was tested, and the IRF reporter was 0.873 ± 0.057. `Cc1cc(C)nc(Nc2ncc(O)n2-c2ccc(F)cc2)n1` showed an IRF reporter of 1.16 ± 0.27. Work on `CNCCC[C@]12CC[C@H](c3ccccc31)c1ccccc12` [Prestw-346] yielded an IRF reporter of 1.59 ± 0.26. `CCOC(=O)N1CCN(C(=O)C2CCN(Cc3ccc(C)o3)CC2)CC1` gave an IRF reporter of 1.41 ± 0.3. `CCNC(=O)CCC/C=C\C[C@@H]1[C@@H](/C=C/C(O)CCc2ccccc2)[C@@H](O)C[C@@H]1O` (stereo not given in full) showed an IRF reporter of 0.95 ± 0.1. In the case of `CC(=O)Oc1ccc2c(C)c(Cl)c(=O)oc2c1C`, the IRF reporter is reported as 1.19 ± 0.16. In the case of `CC(=O)Nc1ccc(C(=O)CSc2nnc[nH]2)cc1`, the IRF reporter is reported as 1.47 ± 0.14. Compound `CCN(CC)c1ccc(-c2noc(CN3CCSCC3)n2)cn1` has an IRF reporter of 1.13 ± 0.37. `Cc1cc(OC2CCN(S(=O)(=O)CCc3ccccc3)C2)cc(=O)n1C` (stereo not given) showed an IRF reporter of 0.738 ± 0.29. Work on `CCOC(=O)C1CCN(C(=O)c2ccc(C#CC(C)(C)O)cc2)CC1` yielded an IRF reporter of 1.46 ± 0.12. Work on `COC(=O)[C@H](c1ccccc1Cl)N1CCc2sccc2C1.O=S(=O)(O)O` yielded an IRF reporter of 0.955 ± 0.22. `CN1CCC(OC(c2ccccc2)c2ccccc2)CC1.Cl` gave an IRF reporter of 1.08 ± 0.1. `CNCCCN1c2ccccc2CCc2ccccc21.Cl` was tested, and the IRF reporter was 1.88 ± 0.19. For `Cc1cccc2sc(OC3CN(C(=O)Nc4ccccc4C(F)(F)F)C3)nc12`, the IRF reporter was 1.15 ± 0.31. `NC(=O)c1ccccc1O` gave an IRF reporter of 1.19 ± 0.16. For `CSCCC(NC(C)=O)C(=O)NC1CCN(c2nc(C)nc3c2CCCC3)CC1` (stereo not given), the IRF reporter was 1.17 ± 0.16. In the case of `CCOC(=O)C1=C(C)N(CC(C)C)C(=O)C1=Cc1cccc(Br)c1`, the IRF reporter is reported as 1.19 ± 0.2. `Cc1cccc(C(=O)NC2CCC(F)(F)CC2)c1` gave an IRF reporter of 0.99 ± 0.2. Work on `CCOC(C#CCN(CC)CC)(c1ccccc1)c1ccccc1.Cl` yielded an IRF reporter of 1.62 ± 0.4.
